Data as given in PubChem BioAssay (NCATS).
Several values for one entry are separate records, joined by “and”; a condition that tells them apart may be missing. Equal values may be shown once. Inconclusive results are not listed. Activity calls are given as the source filed them. Unless noted, calls come from the whole dose curve.

How the values were obtained:
[1] = AP1 Signaling Pathway (AID 357; active = well fitted curve in either direction with a large enough effect, not every such curve was filed as active;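 note: ME-180 reporter cells stimulated with EGF at its EC50 level; % is set by controls: 0 for no effect and ±100 for the full control effect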)
Outline: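 AP-1-bla ME-180 cells, Opti-MEM + 0.5% dialyzed FBS, plated overnight 37 °C. Cpd titration + EC50 EGF, 5 h 37 °C. CCF4 2.5 h RT; ex 405, em 460/530 ratio → %activity, AC50.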

[2] = target: Cytochrome P450 1A2 (Homo sapiens) (UniProt P05177); test: p450-cyp1a2 (AID 410); note: potency is the fitted concentration of half-maximal effect;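 for activity change, negative = inhibition: -100% = full effect of reference inhibitor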
Sequence of Cytochrome P450 1A2 (Homo sapiens) (P05177 whole entry, looked up): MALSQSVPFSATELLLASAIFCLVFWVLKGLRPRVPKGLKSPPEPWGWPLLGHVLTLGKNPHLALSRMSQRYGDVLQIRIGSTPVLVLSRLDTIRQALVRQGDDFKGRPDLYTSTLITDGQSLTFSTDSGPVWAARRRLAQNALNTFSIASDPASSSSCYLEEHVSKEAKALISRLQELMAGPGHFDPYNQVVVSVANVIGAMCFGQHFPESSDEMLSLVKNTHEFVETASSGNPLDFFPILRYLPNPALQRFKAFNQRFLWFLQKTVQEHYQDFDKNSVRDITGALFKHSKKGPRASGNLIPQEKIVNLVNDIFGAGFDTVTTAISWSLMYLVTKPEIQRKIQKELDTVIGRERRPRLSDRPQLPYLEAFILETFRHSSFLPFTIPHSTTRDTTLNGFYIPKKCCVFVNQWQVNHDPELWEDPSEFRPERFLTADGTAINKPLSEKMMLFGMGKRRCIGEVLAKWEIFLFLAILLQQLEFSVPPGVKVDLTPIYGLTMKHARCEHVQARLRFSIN
Outline: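 Luminescent readout of luciferin formed from Luciferin-ME by human CYP1A2; data normalized against complete inhibition by 57 uM furafylline. Enzyme 20nM, substrate 100uM at Km, 100mM KPO4 buffer, 60 min reaction at room temperature.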

[3] = NFAT Signaling Pathway (AID 444; active = well fitted curve in either direction with a large enough effect, not every such curve was filed as active;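 note: carbachol stimulus at about its EC50 of 1 µM final; % is set by controls: 0 for no effect and ±100 for the full control effect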)
Outline: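 Read-out: CCF4 FRET ratio (460 nm/530 nm) after 1 h RT dye loading, used for %activity and AC50 from titration series. Cells: Jurkat NFAT-β-lactamase/M1 line, treated with compound plus 1 uM carbachol for 5 h, 37 °C.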

[4] = Stat Signaling Pathway (AID 446; active = well fitted curve in either direction with a large enough effect, not every such curve was filed as active;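 note: ME-180 cervical cancer cells given 40 pM IL-6 alongside compound; SIE-controlled beta-lactamase reporter measured as 460/530 nm FRET emission ratio; % is set by controls: 0 for no effect and ±100 for the full control effect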)
Outline: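 ME-180 SIE-bla cells; overnight plating; cpd + IL-6 40 pM, 5 h, 37 C; LiveBLAzer 2.5 h RT; 460/530 nm emission ratio. Normalized to 300 pM IL-6 and 125 nM JAK inhibitor controls.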

[5] = target: Glucocorticoid receptor (Homo sapiens) (UniProt P04150); test: GR-GFP Redistribution (AID 450;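 active = compounds whose dose series gives a full or clear partial fitted curve of increased nuclear translocation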; note: potency is the fitted concentration of half-maximal effect); conditions: U2OS GR-GFP nuclear translocation, laser cytometry, 2 h
Sequence of Glucocorticoid receptor (Homo sapiens) (P04150 whole entry, looked up, the tested form may be a part): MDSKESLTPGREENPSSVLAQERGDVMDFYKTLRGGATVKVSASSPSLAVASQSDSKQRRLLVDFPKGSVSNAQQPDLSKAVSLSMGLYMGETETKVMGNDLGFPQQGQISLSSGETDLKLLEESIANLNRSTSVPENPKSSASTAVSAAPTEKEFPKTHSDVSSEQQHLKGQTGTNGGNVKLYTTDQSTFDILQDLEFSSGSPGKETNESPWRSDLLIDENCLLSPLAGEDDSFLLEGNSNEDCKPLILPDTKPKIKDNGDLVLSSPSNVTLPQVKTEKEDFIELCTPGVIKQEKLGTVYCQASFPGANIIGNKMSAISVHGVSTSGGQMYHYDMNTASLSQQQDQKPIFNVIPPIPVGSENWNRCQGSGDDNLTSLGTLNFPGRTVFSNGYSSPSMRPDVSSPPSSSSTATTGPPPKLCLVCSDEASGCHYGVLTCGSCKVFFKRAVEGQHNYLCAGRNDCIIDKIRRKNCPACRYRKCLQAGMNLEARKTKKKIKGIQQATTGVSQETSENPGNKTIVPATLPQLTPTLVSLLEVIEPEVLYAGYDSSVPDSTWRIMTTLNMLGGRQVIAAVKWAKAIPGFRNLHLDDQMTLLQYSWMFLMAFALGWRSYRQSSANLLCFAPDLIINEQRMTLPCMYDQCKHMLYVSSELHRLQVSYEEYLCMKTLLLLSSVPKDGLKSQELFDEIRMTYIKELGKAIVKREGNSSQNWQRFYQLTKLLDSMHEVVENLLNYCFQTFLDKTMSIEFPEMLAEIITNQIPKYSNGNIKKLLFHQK

[6] = target: Glucocorticoid receptor (Homo sapiens) (UniProt P04150); test: GR-EFC Redistribution (AID 451); conditions: CHO-K1 GR-EFC translocation, beta-gal luminescence, 2 h; note: potency is the fitted concentration of half-maximal effect
Outline: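 Translocation of GR-ED fusion to nuclear EA restores b-gal, read by luminescence after 1 h room-temperature detection. Engineered CHO-K1 biosensor cells, 1,000/well, exposed 2 h at 37 C to titrations up to 46 uM final.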

[7] = target: Mitogen-activated protein kinase 10 (Mus musculus) (UniProt Q61831); test: JNK3 AlphaScreen Assay (AID 530; active = well fitted curve in either direction with a large enough effect, not every such curve was filed as active;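 note: kinase came from lysate of stimulated human HepG2 cells; signal reports phosphorylation of biotinylated GST-cJun 1-79 at Ser73 with 10 µM ATP; series mostly up to about 57 µM; % is set by controls: 0 for no effect and ±100 for the full control effect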)
Outline: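 Compound titrations were preincubated 15 minutes at room temperature with substrate, antibody and pre-activated JNK3-containing HepG2 lysate. Reactions were started with 10 uM ATP and stopped with EDTA-containing bead buffer for AlphaScreen detection.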

[8] = Cell Viability - BJ (AID 421); conditions: BJ fibroblast viability, qHTS;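 note: potency is the fitted concentration of half-maximal effect; cells exposed to compound for 40 hours at 37 °C before readout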
Outline: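 Luminescent ATP signal (CellTiter-Glo, 20 min at room temperature) served as the read-out of viable BJ cells after 40 hours of compound treatment. Responses were scaled between DMSO and 100 uM tamoxifen, and AC50 values were obtained by Hill modeling.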

[9] = Cell Viability - Jurkat (AID 426;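 active = dose-dependent loss of cell ATP signal giving a full or clear fitted curve, ranked by lower potency value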; note: potency is the fitted concentration of half-maximal effect); conditions: qHTS
Outline: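 qHTS, 1536-well; Jurkat E6-1, 5000 cells/well, complete medium; cpd 40 hr, 37 °C; CellTiter-Glo 20 min RT; luminescence. AC50 by Hill fit.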

[10] = Cell Viability - Hek293 (AID 427;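 active = compounds whose dose-response curve shows a full or clear partial loss of cell viability, called from curve shape rather than a numeric limit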;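 note: potency is the fitted concentration of half-maximal effect; cells exposed to compound for 40 hours at 37 °C before reading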); conditions: qHTS
Outline: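 Luminescent ATP read-out (CellTiter-Glo, 20 min RT) after 40 hr compound exposure at 37 °C in complete medium. Signal normalized to DMSO (basal) and 100 uM tamoxifen (100% inhibition); concentration-response fitted with the standard Hill equation to give AC50.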

[11] = Cell Viability - HepG2 (AID 433); conditions: qHTS;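 note: potency is the fitted concentration of half-maximal effect; potency for ATP loss meaning cytotoxicity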
Outline: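 Cytotoxicity is scored as loss of intracellular ATP in HepG2 cells exposed to compounds for 40 h. Concentration-response curves, normalized to DMSO and 100 uM tamoxifen, give AC50 values.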

[12] = Cell Viability - MRC5 (AID 434); conditions: MRC5 lung fibroblast viability, qHTS;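 note: potency is the fitted concentration of half-maximal effect; potency reflects cytotoxicity seen as loss of intracellular ATP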
Outline: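 qHTS cytotoxicity in human lung fibroblast MRC5 cells; 40 hr treatment, 37 °C; cellular ATP by luciferase luminescence; DMSO = 0%, 100 uM tamoxifen = 100% inhibition; Hill-fit AC50.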

[13] = Cell Viability - SK-N-SH (AID 435); conditions: SK-N-SH neuroblastoma cell viability qHTS;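 note: potency is the fitted concentration of half-maximal effect; compound exposure lasted 40 h at 37 °C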
Outline: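 Cells seeded at 1500 per well and incubated 5 hr at 37 °C. Compound added, then 40 hr at 37 °C. CellTiter-Glo added, 20 min at room temperature, luminescence read.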

[14] = Cell Viability - N2a (AID 540; active = well fitted curve in the direction sought with a large enough effect; an effect the other way counts as inactive or inconclusive;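 note: plate controls were DMSO alone for no effect and tamoxifen control for full effect; nearly all actives have a fitted effect of over 45% in size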)
Outline: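 Luminescent ATP signal (CellTiter-Glo, 20 min at room temperature) served as the viability read-out after N2a cells were treated with compounds for 40 hours at 37 °C. Concentration-response data were fitted to the Hill equation for AC50.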

[15] = Cell Viability - NIH 3T3 (AID 541; active = well fitted curve in the direction sought with a large enough effect; an effect the other way counts as inactive or inconclusive;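 note: plate controls were DMSO alone for no effect and tamoxifen positive control for full effect; nearly all actives have a fitted effect of over 25% in size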)
Outline: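 Luminescent ATP signal (CellTiter-Glo) served as the viability read-out after NIH 3T3 cells were exposed to compounds over a concentration range for 40 hr at 37 °C. Hill-equation modelling of concentration-response data gave AC50.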

[16] = Cell Viability - HUV-EC-C (AID 542; active = well fitted curve in the direction sought with a large enough effect; an effect the other way counts as inactive or inconclusive; note: % is set by controls: 0 for no effect and ±100 for the full control effect; nearly all actives have a fitted effect of over 35% in size)
Outline: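 qHTS cytotoxicity: HUV-EC-C, 1000 cells/well, 5 hr settle, compound 40 hr 37 °C, CellTiter-Glo, luminescence. AC50 via Hill equation.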

[17] = Cell Viability - H-4-II-E (AID 543; active = well fitted curve in the direction sought with a large enough effect; an effect the other way counts as inactive or inconclusive; note: % is set by controls: 0 for no effect and ±100 for the full control effect; nearly all actives have a fitted effect of over 35% in size)
Outline: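 Luminescent ATP signal (CellTiter-Glo) served as the viability read-out, with cytotoxicity seen as a concentration-dependent ATP drop. Cells were treated for 40 hours in complete medium. AC50 values derive from Hill-equation modelling.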

[18] = Cell Viability - SH-SY5Y (AID 544; active = well fitted curve in the direction sought with a large enough effect; an effect the other way counts as inactive or inconclusive;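 note: 0% = DMSO alone and -100% = 100 µM tamoxifen; nearly all actives have a fitted effect of over 55% in size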)
Outline: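 Luminescent ATP read-out (CellTiter-Glo) measures loss of viable SH-SY5Y neuroblastoma cells after 40 hr compound exposure at 37 °C. AC50 values derive from standard Hill modelling of qHTS concentration-response data.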

[19] = Cell Viability - Renal Proximal Tubule (AID 545; active = well fitted curve in the direction sought with a large enough effect; an effect the other way counts as inactive or inconclusive;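 note: 0% = DMSO only and -100% = 100 µM tamoxifen; nearly all actives have a fitted effect of over 40% in size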)
Outline: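 Cytotoxicity is scored as a concentration-dependent drop in cellular ATP in primary rat renal proximal tubule cells exposed for 40 hr. AC50 derives from Hill modelling.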

[20] = target: Lysosomal acid glucosylceramidase (Homo sapiens) (UniProt P04062); test: Glucocerebrosidase-p2 (AID 348; in the data active = potency below about 10 µM; note: potency is the fitted concentration of half-maximal effect); conditions: purified GBA, blue fluorogenic substrate, 40 min
Sequence of Lysosomal acid glucosylceramidase (Homo sapiens) (P04062 whole entry, looked up): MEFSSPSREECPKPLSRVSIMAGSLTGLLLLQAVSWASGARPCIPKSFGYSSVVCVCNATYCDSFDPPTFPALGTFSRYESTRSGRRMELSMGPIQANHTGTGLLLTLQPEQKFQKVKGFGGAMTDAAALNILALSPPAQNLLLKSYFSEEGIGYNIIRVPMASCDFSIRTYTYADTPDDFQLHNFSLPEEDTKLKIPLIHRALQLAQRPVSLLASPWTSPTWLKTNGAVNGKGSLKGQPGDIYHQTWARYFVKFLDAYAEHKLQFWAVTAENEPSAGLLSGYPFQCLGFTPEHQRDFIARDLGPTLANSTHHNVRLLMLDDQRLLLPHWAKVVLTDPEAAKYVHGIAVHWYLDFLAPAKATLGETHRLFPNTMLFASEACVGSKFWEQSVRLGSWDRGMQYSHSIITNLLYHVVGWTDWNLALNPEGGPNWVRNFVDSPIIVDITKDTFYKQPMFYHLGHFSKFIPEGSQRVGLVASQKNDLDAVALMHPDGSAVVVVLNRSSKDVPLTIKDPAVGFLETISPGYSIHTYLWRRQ
Outline: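 Compounds titrated from 0.6 nM upwards against 0.2 nM enzyme in pH 5.9 citric acid/KH2PO4, taurocholate, tween-20; blue fluorogenic substrate 80 uM, 40 min room temperature, stopped and read Ex 365/Em 440 for AC50.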

Cc1ccc(OC[C@H](O)[C@H](C)NC(C)C)c2c1CCC2
active: Potency [2] 1.58 µM and 398 nM
inactive: outcome [1] | outcome [3] | outcome [4] | Potency [5] > 46 µM | Potency [6] > 46 µM | outcome [7]

C=Cc1ccccc1
inactive: Potency [8] > 92 µM | Potency [9] > 92 µM | Potency [10] > 92 µM | Potency [11] > 92 µM | Potency [12] > 92 µM | Potency [13] > 92 µM | outcome [7] | outcome [14] | outcome [15] | outcome [16] | outcome [17] | outcome [18] | outcome [19]

COc1ccc2[nH]c(=O)c3c(c2c1)OC(C)(C)C=C3
active: Potency [2] 0.316 µM
inactive: Potency [5] > 46 µM | Potency [6] > 46 µM | outcome [7]

COC1=CC(=O)C[C@@H](C)[C@@]12Oc1c(Cl)c(OC)cc(OC)c1C2=O
inactive: Potency [2] | Potency [5] > 46 µM | Potency [6] > 46 µM | outcome [7]

CN(C)CCCn1cc(C2=C(c3c[nH]c4ccccc34)C(=O)NC2=O)c2ccccc21
active: Potency [2] 7.94 µM
inactive: Potency [5] > 46 µM | Potency [6] > 46 µM

CCCCCCCCCC(=O)O
inactive: Potency [8] > 92 µM | Potency [9] > 92 µM | Potency [10] > 92 µM | Potency [11] > 92 µM | Potency [12] > 92 µM | Potency [13] > 92 µM | outcome [7] | outcome [14] | outcome [15] | outcome [16] | outcome [17] | outcome [18] | outcome [19]

COC(C)=O
inactive: Potency [8] > 92 µM | Potency [9] > 92 µM | Potency [10] > 92 µM | Potency [11] > 92 µM | Potency [12] > 92 µM | Potency [13] > 92 µM | outcome [7] | outcome [14] | outcome [15] | outcome [16] | outcome [17] | outcome [18] | outcome [19]

O=C(O)c1cc2ccccc2c(Cc2c(O)c(C(=O)O)cc3ccccc23)c1O
inactive: Potency [20] > 11.4 µM | activity change, negative = inhibition [1] 13.4% [at 7.69 µM] | activity change, negative = inhibition [2] -4% [at 2.29 µM] | activity change, negative = inhibition [3] 6.69% [at 7.69 µM] | outcome [4] | Potency [6] > 9.22 µM | activity change, negative = inhibition [7] 3.49% [at 11.4 µM]

CCc1ccccc1OC[C@@H](O)CN[C@H]1CCCc2ccccc21
active: Potency [2] 12.6 µM
inactive: Potency [5] > 46 µM | Potency [6] > 46 µM | outcome [7]

COc1cc(C[C@H]2C(=O)OC[C@@H]2Cc2ccc(OC)c(OC)c2)ccc1O
inactive: Potency [6] > 46 µM | outcome [7]
active: Potency [2] 31.6 µM

O=C(O)CC(O)(CC(=O)O)C(=O)O
active: Potency [9] 58 µM
inactive: Potency [8] > 92 µM | Potency [10] > 92 µM | Potency [11] > 92 µM | Potency [12] > 92 µM | Potency [13] > 92 µM | outcome [7] | outcome [14] | outcome [15] | outcome [16] | outcome [17] | outcome [18] | outcome [19]

CN(C)Cc1ccccc1
inactive: Potency [8] > 92 µM | Potency [9] > 92 µM | Potency [10] > 92 µM | Potency [11] > 92 µM | Potency [12] > 92 µM | Potency [13] > 92 µM | outcome [7] | outcome [14] | outcome [15] | outcome [16] | outcome [17] | outcome [18] | outcome [19]

CC(C)CCNC(=O)[C@H](CC(C)C)NC(=O)[C@H]1O[C@@H]1C(=O)O
inactive: outcome [1] | outcome [3] | outcome [4] | Potency [5] > 20.6 µM

NCCCC(=O)O
inactive: outcome [1] | Potency [2] | outcome [3] | Potency [5] > 46 µM | Potency [6] > 46 µM | outcome [7]

C[C@]12CC[C@@H]3c4ccc(OS(=O)(=O)O)cc4CC[C@H]3[C@@H]1CCC2=O
inactive: outcome [1] | outcome [3] | outcome [4] | Potency [5] > 20.6 µM

CC(=O)C1=C(O)C=C2Oc3c(C(C)=O)c(O)c(C)c(O)c3[C@]2(C)C1=O
inactive: Potency [5] > 46 µM | Potency [6] > 46 µM | outcome [7]
active: Potency [2] 2 µM
